± gives the standard deviation.

The test system of one test is RAW-Dual (murine macrophage reporter line). The test can be described thus: NF-kB reporter (SEAP) activity fold change vs agonist alone; higher = enhanced NF-kB activity. Particulars: modulator concentration 10 µM; agonist: MPLA […]. In outline:
(§1)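 Compound reached 10 μM final in each well by pin transfer, onto RAW-Dual murine macrophage reporter cells seeded at 50 000 per well in 384-well plates. After 1 hour at 37 °C, the cells were stimulated overnight with a PRR agonist. SEAP in the supernatant was read with QUANTI-Blue at 620 nm absorbance for NF-κB, and Lucia luciferase was read with QUANTI-Luc luminescence for IRF. Each signal was turned into fold change against the mean agonist-only control on the same plate, and two replicate plates were averaged with propagated errors.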
With `O=S1(=O)Nc2c(ccc3cccnc23)-c2ccccc21`, the NF-kB reporter turned out to be 2.34 ± 0.22.

Take `O=C(NCCCCNC(=O)c1cncc(Br)c1)c1cncc(Br)c1`: the NF-kB reporter came to 0.907 ± 0.075.

Turning to `Nc1ncnc2c1nc(S)n2C1OC(CO)C(O)C1O` (stereo not given), the NF-kB reporter came out at 0.951 ± 0.11.

Consider `Cn1nc(CNC(=O)c2cccc3ccccc23)cc1C1CC1`, for which the NF-kB reporter stood at 0.963 ± 0.025.

`CC1(C)[C@H](C(=O)O)N2C(=O)C[C@H]2S1(=O)=O`: the NF-kB reporter worked out at 1.06 ± 0.033.

Turning to `O=C(Cn1cnc(-c2ccc(Cl)cc2)cc1=O)N1CCOCC1`, the NF-kB reporter was found to be 0.925 ± 0.07.

On to `Cl.N=C1CCCN1Cc1[nH]c(=O)[nH]c(=O)c1Cl`, for which the NF-kB reporter amounted to 0.688 ± 0.06.

For the compound `Cl.N=c1ccn2c(n1)OC1C(O)C(CO)OC12` (stereo not given), the NF-kB reporter amounted to 1.16 ± 0.073.

`COC1(c2ccc(Cl)cc2)OC(=O)c2ccccc21` (stereo not given): the NF-kB reporter was 1.07 ± 0.093.

With `O=c1oc2c3c4c(cc2cc1-c1nnc(-c2ccccc2)o1)CCCN4CCC3`, the NF-kB reporter was 0.98 ± 0.058.

Consider `c1ccc(-c2cc3c4cccn4ccn3c2)cc1`, for which the NF-kB reporter stood at 0.848 ± 0.085.

Regarding `CC1(C)CCC2(C(=O)O)CCC3(C)C(=CCC4C5(C)CCC(O)C(C)(C)C5CCC43C)C2C1` (stereo not given), the NF-kB reporter was 0.942 ± 0.095.

Turning to `COc1ccc(C(O)CN2CCN(c3cccc(C)c3C)CC2)cc1OC` (stereo not given), the NF-kB reporter came to 0.95 ± 0.06.

As for `N#CC[C@H](C1CCCC1)n1cc(-c2ncnc3[nH]ccc23)cn1`, the NF-kB reporter came to 0.734 ± 0.074.

In the case of `CN(C)C(CNC(=O)NCc1ccc(Cl)cc1)c1ccc2c(c1)CCO2` (stereo not given), the NF-kB reporter came out at 0.937 ± 0.1.

As for `Oc1ccc(C=NCc2ccccc2)cc1`, the NF-kB reporter turned out to be 1.04 ± 0.038.

For the compound `COc1ccc(NC(=O)CCn2nc(C)nc2C)cc1`, the NF-kB reporter came out at 0.963 ± 0.12.

Consider `Nc1ncnc2c1ncn2[C@@H]1O[C@H](CO)[C@@H](O)[C@H]1O`, for which the NF-kB reporter is 1.17 ± 0.11.

As for `CC1(C)CC(=O)c2c(nc3ccc(Br)cc3c2N)C1.Cl`, the NF-kB reporter is 0.883 ± 0.053.

Take `Cc1ccc(C(=O)NC(Oc2ccc3ccccc3c2)C(Br)(Br)Br)cc1` (stereo not given): the NF-kB reporter was found to be 0.86 ± 0.053.

With `Cc1cc(CCNC(=O)c2cc3ccccc3s2)nn1C`, the NF-kB reporter was determined as 0.991 ± 0.064.

As for `Cc1c(C(=O)Nc2ccc(N3C[C@@H](C)O[C@@H](C)C3)nc2)cccc1-c1ccc(OC(F)(F)F)cc1`, the NF-kB reporter was found to be 1.64 ± 0.18.

Regarding `COCCCN1C(=O)C(=Cc2ccc(-c3ccc(Cl)cc3Cl)o2)SC1=S`, the NF-kB reporter came out at 0.96 ± 0.036.

`CC(C)CN(CC(O)C(Cc1ccccc1)NC(=O)OC1COC2OCCC12)S(=O)(=O)c1ccc(N)cc1` (stereo not given) [Prestw-1802]: the NF-kB reporter stood at 1.84 ± 0.15.

As to `CCn1c2ccccc2c2cc(CNCCc3ccccc3)ccc21`, the NF-kB reporter turned out to be 0.977 ± 0.068.

Take `O=C(OC1Cc2c(O)cc(O)cc2OC1c1cc(O)c(O)c(O)c1)c1cc(O)c(O)c(O)c1` (stereo not given): the NF-kB reporter amounted to 1.02 ± 0.092.

As to `CCc1sc2sncc2c1Br`, the NF-kB reporter is 1.17 ± 0.11.

As for `COc1cccc(N2CCN(C3CCN(CC4CCOCC4)CC3)CC2)c1`, the NF-kB reporter is 1.22 ± 0.17.

As to `CN1CCN(CCCN2c3ccccc3Sc3ccc(Cl)cc32)CC1.O=C(O)/C=C\C(=O)O.O=C(O)/C=C\C(=O)O`, the NF-kB reporter worked out at 2.15 ± 0.15.

Take `Cc1ccc(OCC(=O)N2CCN(c3ccc(-n4cncn4)nn3)CC2)c(C(C)(C)C)c1`: the NF-kB reporter came out at 1.27 ± 0.037.

For `Cc1ccc(S(=O)(=O)n2c(C)nc3ccccc32)cc1`, the NF-kB reporter stood at 0.897 ± 0.089.

Regarding `CCCCNCCCCOc1ccc(C)cc1C(C)(C)C`, the NF-kB reporter is 1.38 ± 0.048.

As for `CCN(CC)CCOC(=O)c1ccc(N)cc1Cl.Cl`, the NF-kB reporter came out at 1.04 ± 0.038.

On to `CC(=O)C(C(=O)Nc1ccc(F)cc1)C(c1ccc(Cl)cc1Cl)C(C#N)C#N` (stereo not given), for which the NF-kB reporter was found to be 0.915 ± 0.093.

Regarding `O=C(CCc1ccc(O)cc1)c1c(O)cc(O)cc1O`, the NF-kB reporter was determined as 1.13 ± 0.088.

For `Nc1nc(Cl)nc2c1ncn2[C@@H]1O[C@H](CO)[C@@H](O)[C@@H]1F`, the NF-kB reporter is 1.4 ± 0.087.

With `CCC(C)(C)C(=O)OC1CC(C)C=C2C=CC(C)C(CCC3CC(O)CC(=O)O3)C21` (stereo not given), the NF-kB reporter was 1.91 ± 0.18.

As for `O=C(CC1CCCCN1S(=O)(=O)c1ccccc1)NCCC1=CCCCC1` (stereo not given), the NF-kB reporter was found to be 0.903 ± 0.13.

Turning to `C#Cc1cccc(Nc2ncnc3cc(OC)c(OCCCCCCC(=O)NO)cc23)c1`, the NF-kB reporter came to 2.44 ± 0.12.

Take `C=C1C(=O)O[C@@H]2[C@H]3O[C@]3(C)CC/C=C(\C)CC[C@@H]12` [Prestw-550]: the NF-kB reporter was determined as 0.108 ± 0.0071.

The test system is the same in the next test. The test can be described thus: IRF reporter (Lucia luciferase) activity fold change vs agonist alone; higher = enhanced IRF activity. Particulars: modulator concentration 10 µM; agonist: 3'3'-cGAMP 10 ug/mL. In outline:
as §1
As to `O=S1(=O)Nc2c(ccc3cccnc23)-c2ccccc21`, the IRF reporter is 15 ± 0.57.

`O=C(NCCCCNC(=O)c1cncc(Br)c1)c1cncc(Br)c1`: the IRF reporter turned out to be 0.946 ± 0.038.

As to `Nc1ncnc2c1nc(S)n2C1OC(CO)C(O)C1O` (stereo not given), the IRF reporter amounted to 0.957 ± 0.051.

Consider `Cn1nc(CNC(=O)c2cccc3ccccc23)cc1C1CC1`, for which the IRF reporter was 0.833 ± 0.031.

For `CC1(C)[C@H](C(=O)O)N2C(=O)C[C@H]2S1(=O)=O`, the IRF reporter was 0.944 ± 0.072.

As for `O=C(Cn1cnc(-c2ccc(Cl)cc2)cc1=O)N1CCOCC1`, the IRF reporter came out at 0.933 ± 0.032.

For the compound `Cl.N=C1CCCN1Cc1[nH]c(=O)[nH]c(=O)c1Cl`, the IRF reporter was found to be 0.423 ± 0.028.

As to `Cl.N=c1ccn2c(n1)OC1C(O)C(CO)OC12` (stereo not given), the IRF reporter was 0.696 ± 0.026.

In the case of `COC1(c2ccc(Cl)cc2)OC(=O)c2ccccc21` (stereo not given), the IRF reporter came to 0.9 ± 0.052.

For `O=c1oc2c3c4c(cc2cc1-c1nnc(-c2ccccc2)o1)CCCN4CCC3`, the IRF reporter came out at 1.02 ± 0.058.

In the case of `c1ccc(-c2cc3c4cccn4ccn3c2)cc1`, the IRF reporter is 0.31 ± 0.029.

For `CC1(C)CCC2(C(=O)O)CCC3(C)C(=CCC4C5(C)CCC(O)C(C)(C)C5CCC43C)C2C1` (stereo not given), the IRF reporter was determined as 0.878 ± 0.03.

In the case of `COc1ccc(C(O)CN2CCN(c3cccc(C)c3C)CC2)cc1OC` (stereo not given), the IRF reporter is 0.956 ± 0.054.

In the case of `N#CC[C@H](C1CCCC1)n1cc(-c2ncnc3[nH]ccc23)cn1`, the IRF reporter was found to be 0.269 ± 0.012.

In the case of `CN(C)C(CNC(=O)NCc1ccc(Cl)cc1)c1ccc2c(c1)CCO2` (stereo not given), the IRF reporter was found to be 0.854 ± 0.026.

As for `Oc1ccc(C=NCc2ccccc2)cc1`, the IRF reporter was 0.921 ± 0.11.

Turning to `COc1ccc(NC(=O)CCn2nc(C)nc2C)cc1`, the IRF reporter came out at 0.961 ± 0.049.

Take `Nc1ncnc2c1ncn2[C@@H]1O[C@H](CO)[C@@H](O)[C@H]1O`: the IRF reporter amounted to 1.22 ± 0.25.

As for `CC1(C)CC(=O)c2c(nc3ccc(Br)cc3c2N)C1.Cl`, the IRF reporter amounted to 0.771 ± 0.036.

As to `Cc1ccc(C(=O)NC(Oc2ccc3ccccc3c2)C(Br)(Br)Br)cc1` (stereo not given), the IRF reporter is 0.598 ± 0.047.

Take `Cc1cc(CCNC(=O)c2cc3ccccc3s2)nn1C`: the IRF reporter worked out at 0.82 ± 0.032.

With `Cc1c(C(=O)Nc2ccc(N3C[C@@H](C)O[C@@H](C)C3)nc2)cccc1-c1ccc(OC(F)(F)F)cc1`, the IRF reporter stood at 0.412 ± 0.024.

With `COCCCN1C(=O)C(=Cc2ccc(-c3ccc(Cl)cc3Cl)o2)SC1=S`, the IRF reporter turned out to be 1.02 ± 0.052.

Regarding `CC(C)CN(CC(O)C(Cc1ccccc1)NC(=O)OC1COC2OCCC12)S(=O)(=O)c1ccc(N)cc1` (stereo not given) [Prestw-1802], the IRF reporter was determined as 0.872 ± 0.069.

On to `CCn1c2ccccc2c2cc(CNCCc3ccccc3)ccc21`, for which the IRF reporter is 0.438 ± 0.067.

Regarding `O=C(OC1Cc2c(O)cc(O)cc2OC1c1cc(O)c(O)c(O)c1)c1cc(O)c(O)c(O)c1` (stereo not given), the IRF reporter came to 0.822 ± 0.029.

`CCc1sc2sncc2c1Br`: the IRF reporter is 0.315 ± 0.014.

`COc1cccc(N2CCN(C3CCN(CC4CCOCC4)CC3)CC2)c1`: the IRF reporter came out at 0.901 ± 0.043.

Consider `CN1CCN(CCCN2c3ccccc3Sc3ccc(Cl)cc32)CC1.O=C(O)/C=C\C(=O)O.O=C(O)/C=C\C(=O)O`, for which the IRF reporter turned out to be 0.14 ± 0.012.

For `Cc1ccc(OCC(=O)N2CCN(c3ccc(-n4cncn4)nn3)CC2)c(C(C)(C)C)c1`, the IRF reporter turned out to be 0.964 ± 0.07.

Regarding `Cc1ccc(S(=O)(=O)n2c(C)nc3ccccc32)cc1`, the IRF reporter was 0.969 ± 0.025.

`CCCCNCCCCOc1ccc(C)cc1C(C)(C)C`: the IRF reporter worked out at 0.0798 ± 0.034.

For the compound `CCN(CC)CCOC(=O)c1ccc(N)cc1Cl.Cl`, the IRF reporter is 0.957 ± 0.087.

With `CC(=O)C(C(=O)Nc1ccc(F)cc1)C(c1ccc(Cl)cc1Cl)C(C#N)C#N` (stereo not given), the IRF reporter worked out at 0.903 ± 0.04.

Regarding `O=C(CCc1ccc(O)cc1)c1c(O)cc(O)cc1O`, the IRF reporter came to 0.768 ± 0.038.

Consider `Nc1nc(Cl)nc2c1ncn2[C@@H]1O[C@H](CO)[C@@H](O)[C@@H]1F`, for which the IRF reporter is 1.08 ± 0.26.

Regarding `CCC(C)(C)C(=O)OC1CC(C)C=C2C=CC(C)C(CCC3CC(O)CC(=O)O3)C21` (stereo not given), the IRF reporter is 0.43 ± 0.014.

Turning to `O=C(CC1CCCCN1S(=O)(=O)c1ccccc1)NCCC1=CCCCC1` (stereo not given), the IRF reporter worked out at 1.03 ± 0.054.

As for `C#Cc1cccc(Nc2ncnc3cc(OC)c(OCCCCCCC(=O)NO)cc23)c1`, the IRF reporter was 0.563 ± 0.034.

With `C=C1C(=O)O[C@@H]2[C@H]3O[C@]3(C)CC/C=C(\C)CC[C@@H]12` [Prestw-550], the IRF reporter was 0.0909 ± 0.0037.

The values are drawn from the supplement of paper PMC10646978.
